About 83,000 compounds went through this panel and 20% of them were active in at least one assay; those are over-represented in the sample as a whole.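 A percent growth of 40 corresponds to 60% growth inhibition; 0 means no net growth; -100 means all cells died. Active threshold: below 10.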 Active and inactive are the calls of the source.
How the values were obtained:
Experiment in all cases: NCI-60 one-dose screen, 48 h (100 = growth as untreated, 0 = no growth, -100 = all killed)
Details in all cases: 10 µM unless noted
NCI-H23 lung = tested on: NCI-H23 lung
NCI-H226 lung = tested on: NCI-H226 lung
NCI-H322M lung = tested on: NCI-H322M lung
HOP-62 NSCLC = tested on: HOP-62 NSCLC
NCI-H460 lung = tested on: NCI-H460 lung
HOP-92 NSCLC = tested on: HOP-92 NSCLC
NCI-H522 lung = tested on: NCI-H522 lung
A549/ATCC NSCLC = tested on: A549/ATCC NSCLC
786-0 renal = tested on: 786-0 renal
COLO 205 colon = tested on: COLO 205 colon
DU-145 prostate = tested on: DU-145 prostate
K-562 leukemia = tested on: K-562 leukemia
MALME-3M melanoma = tested on: MALME-3M melanoma
MDA-MB-231 breast = tested on: MDA-MB-231 breast
SF-268 CNS = tested on: SF-268 CNS
SF-539 CNS = tested on: SF-539 CNS
UACC-257 melanoma = tested on: UACC-257 melanoma
M14 melanoma = tested on: M14 melanoma
RXF 393 renal = tested on: RXF 393 renal
SF-295 CNS = tested on: SF-295 CNS

Measured: growth

Fc1ccc(-c2nnc(N3CCOCC3)c3ccccc23)cc1
inactive: NCI-H23 lung 111% | NCI-H226 lung 97.2% | NCI-H322M lung 94.2% | HOP-62 NSCLC 97.1% | NCI-H460 lung 103% | HOP-92 NSCLC 103% | NCI-H522 lung 101% | A549/ATCC NSCLC 102% | 786-0 renal 105% | COLO 205 colon 89.6% | DU-145 prostate 104% | K-562 leukemia 99% | MALME-3M melanoma 82.9% | MDA-MB-231 breast 107% | SF-268 CNS 103% | SF-539 CNS 99.2% | UACC-257 melanoma 94.7% | M14 melanoma 93.9%

Cc1nc2n[nH]c(N)c2nc1C
inactive: NCI-H23 lung 102% | NCI-H226 lung 99.9% | NCI-H322M lung 93.1% | HOP-62 NSCLC 104% | NCI-H460 lung 111% | HOP-92 NSCLC 100% | NCI-H522 lung 93.9% | A549/ATCC NSCLC 99.2% | 786-0 renal 105% | COLO 205 colon 109% | DU-145 prostate 119% | MALME-3M melanoma 105% | MDA-MB-231 breast 120% | RXF 393 renal 119% | SF-295 CNS 105% | SF-539 CNS 103% | UACC-257 melanoma 96.8% | M14 melanoma 125%

N[C@@H](CO)C(=O)O
inactive: NCI-H23 lung 91% | NCI-H226 lung 97.7% | NCI-H322M lung 103% | HOP-62 NSCLC 105% | NCI-H460 lung 107% | HOP-92 NSCLC 89.8% | NCI-H522 lung 107% | A549/ATCC NSCLC 102% | 786-0 renal 95.1% | COLO 205 colon 106% | DU-145 prostate 101% | K-562 leukemia 110% | MDA-MB-231 breast 93.4% | RXF 393 renal 108% | SF-268 CNS 95.1% | SF-539 CNS 113% | UACC-257 melanoma 104% | M14 melanoma 107%

CCN(CC)CCNc1c(C)cc(CO)c(Cl)c1C
inactive: NCI-H23 lung 102% | NCI-H322M lung 110% | HOP-62 NSCLC 113% | NCI-H460 lung 98.9% | HOP-92 NSCLC 109% | NCI-H522 lung 104% | A549/ATCC NSCLC 84.5% | 786-0 renal 103% | COLO 205 colon 85.2% | DU-145 prostate 120% | K-562 leukemia 115% | MDA-MB-231 breast 104% | RXF 393 renal 119% | SF-295 CNS 104% | SF-539 CNS 103% | UACC-257 melanoma 96.7% | M14 melanoma 110%
active: NCI-H226 lung -23.6%

O=C(Cc1ccc(Nc2ccnc(C(F)(F)F)c2)cc1)N/N=C/c1ccccc1O
inactive: NCI-H23 lung 37.7% | NCI-H226 lung 51.4% | NCI-H322M lung 32% | HOP-92 NSCLC 75.8% | NCI-H522 lung 22.5% | A549/ATCC NSCLC 36.2% | COLO 205 colon 14% | DU-145 prostate 39.3% | MALME-3M melanoma 38.8% | MDA-MB-231 breast 27.9% | RXF 393 renal 49% | SF-268 CNS 28.6% | SF-295 CNS 30% | SF-539 CNS 24.1% | UACC-257 melanoma 34.7%
active: HOP-62 NSCLC -9.42% | NCI-H460 lung 3.37% | 786-0 renal 6.73% | M14 melanoma 8.64%

CCCCCNCCCCCNc1cc(OC)cc2cccnc12
active: HOP-92 NSCLC 9.38%
inactive: NCI-H23 lung 90.7% | NCI-H226 lung 94% | NCI-H322M lung 89.4% | HOP-62 NSCLC 79.1% | NCI-H460 lung 95.9% | NCI-H522 lung 89.6% | A549/ATCC NSCLC 96.1% | 786-0 renal 83.1% | COLO 205 colon 63.6% | DU-145 prostate 104% | MALME-3M melanoma 60.2% | MDA-MB-231 breast 88.8% | RXF 393 renal 68.3% | SF-268 CNS 95.6% | SF-539 CNS 87.8% | UACC-257 melanoma 101% | M14 melanoma 87.3%

Cc1cc(NC(=O)c2ccc(N)cc2)ccc1N=Nc1ccc2cc(S(=O)(=O)O)cc(S(=O)(=O)O)c2c1
inactive: NCI-H23 lung 103% | NCI-H226 lung 105% | NCI-H322M lung 125% | HOP-62 NSCLC 106% | NCI-H460 lung 117% | HOP-92 NSCLC 60.8% | NCI-H522 lung 129% | A549/ATCC NSCLC 92.1% | 786-0 renal 112% | COLO 205 colon 109% | K-562 leukemia 110% | MALME-3M melanoma 116% | MDA-MB-231 breast 109% | RXF 393 renal 110% | SF-268 CNS 115% | SF-295 CNS 106% | SF-539 CNS 107% | UACC-257 melanoma 102%

O=C(/C=C/c1cc([N+](=O)[O-])ccc1Cl)c1ccccc1
inactive: NCI-H23 lung 87.6% | NCI-H226 lung 86.5% | NCI-H322M lung 88.1% | HOP-62 NSCLC 103% | NCI-H460 lung 97.6% | HOP-92 NSCLC 73.7% | NCI-H522 lung 82.9% | A549/ATCC NSCLC 91.5% | 786-0 renal 78.4% | COLO 205 colon 109% | K-562 leukemia 24.4% | MALME-3M melanoma 102% | MDA-MB-231 breast 85.9% | RXF 393 renal 97.8% | SF-268 CNS 94.8% | SF-295 CNS 95.9% | SF-539 CNS 107% | UACC-257 melanoma 104% | M14 melanoma 94.1%

C=CCOc1c(Br)cc(Br)cc1Br
inactive: NCI-H23 lung 53.1% | NCI-H226 lung 81.5% | NCI-H322M lung 45% | HOP-62 NSCLC 58.6% | NCI-H460 lung 38.5% | HOP-92 NSCLC 90.6% | NCI-H522 lung 27.6% | A549/ATCC NSCLC 59.7% | 786-0 renal 102% | COLO 205 colon 103% | DU-145 prostate 81.8% | K-562 leukemia 52.2% | MDA-MB-231 breast 44.6% | RXF 393 renal 76.9% | SF-268 CNS 68.7% | SF-539 CNS 45.4% | UACC-257 melanoma 79% | M14 melanoma 73.5%

Source: PubChem BioAssay (NCI)
